This is a sample that favours compounds with a hit; in the whole collection about 8% have one here.
KB-3-1 cytotox – qHTS assay for MDR1-selective chemotherapeutics: Primary screen using the parental adenocarcinoma cell KB-3-1; KB-3-1 viability, CellTiter-Glo ATP luminescence, 72 h; Potency, µM (doses to about 46.1 µM), most hits filed as cytotoxic; 400,000 tested, 1.4% active; AID 1347075, 2019; further: on the % scale 0 is the no-effect control and ±100 the full control effect; nearly all actives have a fitted effect of over 60% in size
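Viability of parental KB-3-1 cells, measured by CellTiter-Glo luminescence, followed a 72 h incubation at 37 °C with pinned compounds in phenol-red-free DMEM containing 10% FBS.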
SW480 rereplic – A quantitative high throughput screen for small molecules that induce DNA re-replication in SW480 colon adenocarcinoma cells; SW480 DNA re-replication, Hoechst DNA content imaging, 48 h; Potency, µM (doses to about 46.1 µM), inactives show at the highest dose re-replication activation, actives largely listed as activators; 340,000 tested, 1.8% active; further: % of control where 0% means no effect; nearly all actives have a fitted effect of over 55% in size
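Image-based DNA-content assay: after two days of treatment, nuclei were labelled with the DNA dye Hoechst and imaged, and hits were compounds raising the count of nuclei showing high fluorescence intensity.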
HT1080NT lethal – qHTS for induction of synthetic lethality in tumor cells producing 2HG: qHTS for the HT-1080-NT fibrosarcoma cell line. Potency, µM (top dose mostly 46.1 µM), for the others: at the highest dose activity, negative = less viability, actives largely listed as cytotoxic. 360,000 tested, 1.6% active. AID 686970, 2013. HT-1080-NT fibrosarcoma viability, CellTiter-Glo ATP luminescence, 48 h;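 further: NT is the 2HG producing partner of a matched IDH1 knockdown line; 0% = DMSO-treated cells and -100% = media-only wells without cells; nearly all actives have a fitted effect of over 55% in size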
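Viability by CellTiter-Glo luminescence after 48 h compound exposure at 37C of HT-1080-NT cells (750/well, RPMI, 5% FBS). % activity scaled between DMSO wells and medium-only wells, then curve-fitted and categorized by curve class.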
MCF10A rereplic – A quantitative high throughput screen for small molecules that induce DNA re-replication in MCF 10a normal breast cells. MCF 10A DNA re-replication, Hoechst nuclear intensity, 48 h. Potency, µM (series often up to 46.1 µM), for the others: at the top dose activity, positive = re-replication, most hits filed as activators. 350,000 tested, 2.9% active. AID 624296, 2012; further: % of control where 0% means no effect; nearly all actives have a fitted effect of over 50% in size
HT1080 IDH1KD tx – qHTS for induction of synthetic lethality in tumor cells producing 2HG: qHTS for the HT-1080-IDH1KD cell line; 360,000 tested, 2% active; AID 686971, 2013; HT-1080 IDH1 knockdown viability, ATP luminescence, 48 h; Potency, µM (doses to about 46.1 µM), without a hit: top-dose activity, negative = toxicity, usual class: cytotoxic;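 further: 0% = DMSO wells and -100% = cell-free medium wells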
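After a 2 h attachment period, IDH1KD HT-1080 cells took pin-transferred compound for 48 h at 37 °C; ATP-based luminescence after 10 min room-temperature reagent incubation reported viability.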
KB-V1 MDR tox – qHTS assay for MDR1-selective chemotherapeutics: Primary screen using the drug-selected MDR subline cells KB-V1. AID 1347076, 2019. 400,000 tested, 3.4% active. Potency, µM (highest dose often 46.1 µM), usual class: cytotoxic. KB-V1 MDR cells viability, CellTiter-Glo, 72 h; further: on the % scale 0 is the no-effect control and ±100 the full control effect; nearly all actives have a fitted effect of over 60% in size
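KB-V1, DMEM (no phenol red) + 10% FBS; cpd pin-transferred, titration series; 72 h, 37 degrees C; CellTiter-Glo, luminescence. Data normalized, curve-fit.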
* marks the source's active call; other numbers are inactive results; i = inactive; ? = inconclusive; · = not tested or not shown; ! = not active in a repeat. The call rests on the fitted dose curve; in most records, active means well fitted curve in the direction sought with a large enough effect; inconclusive means small, poorly fitted or top-dose-only effect, or another doubt; inactive means no such curve, though single readings can be large; an effect the other way counts as inactive or inconclusive. Potency means the concentration at half of the fitted maximal effect.

SMILES	KB-3-1 cytotox	SW480 rereplic	HT1080NT lethal	MCF10A rereplic	HT1080 IDH1KD tx	KB-V1 MDR tox
Cc1nc2c(c(C)nn2C(C)(C)C)c(C)c1CCC(=O)Nc1ccc(Br)cc1Br	i	·	·	·	·	i
O=C(NNC(=O)c1cc(-c2ccc(Cl)c(Cl)c2)nc2ccccc12)Nc1ccccc1	?	?	?	21µM*	?	?
OCCCn1c(-c2ccccc2)csc1=Nc1ccccc1	i	-6%	-13%	?	-15%	?
CCC(=O)Nc1ccc(-c2nnc(SCc3ccccc3)n2C)cc1	i	·	·	·	·	i
S=C(NCc1cccs1)Nc1ccccc1Cl	i	-1%	0%	6%	5%	26µM*
COc1ccc(C(=O)N(C)c2ccccc2C(=O)NCCc2ccccc2)cc1	2.9µM*	26%	-17%	1%	?	5.8µM*
O=C1NC(=S)S/C1=C/c1ccc(OC(=O)c2ccco2)cc1	i	2%	-4%	?	-3%	i
Cc1ccccc1[C@@]1(C)ON(c2ccccc2C(F)(F)F)C1=O	?	2%	-2%	?	-1%	i
Cc1ccc(S(=O)c2snnc2C)cc1 (centres undefined)	i	4%	10%	2%	-2%	i
Cc1cc(C)nc(Nc2nc(C(N)Cc3ccc(F)cc3)cs2)n1 (centres undefined)	?	·	?	·	13µM*	?
Nc1ccc2c(c1)C(=O)Cc1ccccc1S2	i	5%	-2%	2%	-14%	i
CC(=O)Nc1ccc(-c2ccnc3c2CC(C(=O)Nc2cccc(C(F)(F)F)c2)O3)cc1 (centres undefined)	?	·	?	·	16µM*	23µM*
Cc1ccc(Cn2c(NCCc3ccccc3)nc3c2c(=O)n(C)c(=O)n3C)cc1	?	0%	-5%	12%	12%	?
CC(C)(C)c1ccc(C(O)CCCN2CCC(C(O)(c3ccccc3)c3ccccc3)CC2)cc1 (centres undefined)	i	-2%	-13%	?	-19%	i
CC1CCCN(C(=O)CSc2cnc3ccccc3n2)C1 (centres undefined)	i	-20%	1%	?	-12%	9.2µM*
Cc1ccc(C2=NC(C(F)(F)F)(C(F)(F)F)c3c(n(-c4ccc(F)cc4)c(=O)[nH]c3=O)N2)cc1	10µM*	?	-3%	?	-2%	21µM*
COC(=O)[C@@]12C[C@@H](CC(=O)NCCc3ccccc3OC)C(=O)N(Cc3ccccc3)C1=CCC(C)(C)C2	i	·	?	·	?	12µM*
COc1ccc(CCNC(=O)C(CC(C)C)N2Cc3ccccc3C2=O)c(OC)c1OC (centres undefined)	i	·	·	·	·	i
O=C(N/N=C/c1cc(Br)cs1)c1ccc2c(c1)OCCO2	?	?	2.9µM*	?	12µM*	?
C[C@]12CCC(=O)C[C@@H]1CC[C@@H]1[C@@H]2CC[C@]2(C)C=CC[C@@H]12	i	-5%	23%	30µM*!	11%	i
O=C(NCc1ccccc1F)C1CCCN1C(=O)NC1CCCCC1 (centres undefined)	i	-8%	0%	3%	0%	21µM*
CC(=O)c1c(N2CCN(c3ccccc3)CC2)nc(=S)n(-c2ccccc2)c1C	i	13%	1%	21µM*	-17%	i
CN1CCN(c2nc(-c3ccccn3)nc3ccccc23)CC1	i	?	7.9µM*	23%	7.9µM*	23µM*
COc1cc(OC)cc(C2=Cc3ccc(OC)cc3C(CC(C)=O)N2c2ccc(-c3cccs3)cc2)c1 (centres undefined)	7.3µM*	·	-2%	·	-12%	i
COc1ccc(C(=O)c2cc([N+](=O)[O-])ccc2N2CCN(C)CC2)cc1	2.9µM*	?	2.6µM*	8.2µM*	5.2µM*	6.5µM*
SMILES	KB-3-1 cytotox	SW480 rereplic	HT1080NT lethal	MCF10A rereplic	HT1080 IDH1KD tx	KB-V1 MDR tox
CN(C)C(=O)COC(=O)c1ccccc1OCC(=O)Nc1ccc(Br)cc1	?	·	·	·	·	i
O=c1[nH]cnc2c1sc1nc(C(F)F)cc(-c3ccccc3)c12	?	?	-9%	0%	-5%	12µM*
COC(=O)c1c(Oc2ccc(C(C)=O)cc2)nnc(-c2ccccc2)c1-c1ccccc1	?	·	·	·	·	i
Cc1ncsc1C(=O)N1N=C2/C(=C/c3ccc(N4CCOCC4)cc3)CCCC2C1c1ccc(N2CCOCC2)cc1 (centres undefined)	i	3%	6%	5%	5%	i
COc1cc(CCC(=O)NCc2ccc3c(c2)CCN3C(=O)c2cccc(C)c2)cc(OC)c1OC	i	·	·	·	·	i
CCOC(=O)C(=O)NNc1ccc(Cl)cc1	i	69%	3.7µM*	?	4.1µM*	i
Cn1c(C(=O)N2CCCc3ccccc32)cc2sccc21	?	0%	12%	-6%	-13%	15µM*
CCCOc1ccc(-c2nonc2NC(=O)c2oc3ccc(Cl)cc3c2C)cc1OCCC	i	·	·	·	·	i
Cc1ccnc(NC(c2cccnc2)c2ccc3cccnc3c2O)c1 (centres undefined)	i	3.3µM*	?	?	?	?
COc1ccc(-n2nnnc2SCC(=O)Nc2cc(OC)c([N+](=O)[O-])cc2C)cc1	i	2%	-14%	4.6µM*	-23%	i
CN(C(=O)CCl)C1CCCc2ccccc21 (centres undefined)	5.8µM*	2.3µM*	?	?	?	?
CN(C)c1ccc(C(=O)/C=C/c2cccnc2)cc1	18µM*	?	?	?	?	?
CN(C)c1ccc(/C=C/C=C2/C=Cc3ccccc32)cc1	i	·	·	·	·	i
O=C(NCCCN1CCN(c2cccc(Cl)c2)CC1)C1(S(=O)(=O)c2ccc(Cl)cc2)CC1	?	?	-9%	?	-17%	i
CCc1cc(-c2[nH]ncc2-c2ccc(OC)cc2)c(O)cc1O	?	11%	?	-23%	?	?
CC(C)CNS(=O)(=O)c1ccc(CCC(=O)O)cc1	i	-2%	0%	20%	3%	i
COc1cccc2[nH]c3c(N4CCCCC4)ncnc3c12	i	11%	-2%	4%	3%	i
CCOc1ccccc1C(=O)N[C@H](C(=O)OCc1cc([N+](=O)[O-])cc2c1OCOC2)C(C)C	i	22%	-2%	19%	?	5.8µM*
